The supplement of paper PMC11219838
A number with no mark means an inactive call.

The compounds below were run on Meloidogyne hapla J2 (assay: proportion of mobile M. hapla J2 relative to DMSO control (fraction of DMSO control); higher = more viable, less nematicidal, active = 0.7 or less). Conditions: 60 µM; 5 days; temperature: 20 °C.
Outline: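 Compound was pinned to 60 µM final (0.6% v/v DMSO) into 96-well wells, each holding about 25 M. hapla J2 in distilled water. Plates were sealed and shaken for 5 days at 20 °C and 200 rpm, then given 2 µL 1 M NaOH per well. Microscopic mobility scores were normalised to the mean of the plate's own DMSO wells, eight per plate, with two biological replicates averaged.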
In the case of CC1CCN(C(=O)CSc2nnc(-c3cccc(Cl)c3)o2)CC1, the “proportion of mobile M. hapla J2” value is reported as 1.02.
In the case of COc1ccc(C(=O)CSc2nnc(-c3cccc4ccccc34)o2)cc1, the “proportion of mobile M. hapla J2” value is reported as 0.929.
For Cc1ccc(-c2noc(COc3ccc(Br)cc3)n2)cc1, the “proportion of mobile M. hapla J2” value was 1.
In the case of O=C(c1ccccc1-c1nc(-c2ccc(F)cc2)no1)N1CCCC1, the “proportion of mobile M. hapla J2” value is reported as 1.06.
In the case of Cc1nc(CSc2nnc(-c3ccc(Cl)cc3)o2)cs1, the “proportion of mobile M. hapla J2” value is reported as 0.947.
For CC(C)Oc1ccc(-c2nc(-c3ccccc3)no2)cc1, the “proportion of mobile M. hapla J2” value was 0.993.
With Cc1ccc(-c2noc(-c3ccccc3OCC(N)=O)n2)cc1 the “proportion of mobile M. hapla J2” value was 1.04.
With CC(C)(C)c1ccc(OCc2nc(-c3ccncc3)no2)c(Br)c1 the “proportion of mobile M. hapla J2” value was 0.875.
In the case of COC(=O)c1ccc(CSc2nnc(-c3cccnc3)o2)cc1, the “proportion of mobile M. hapla J2” value is reported as 1.03.
With O=C(CSc1nnc(-c2ccncc2)o1)Nc1cccc(Cl)c1Cl the “proportion of mobile M. hapla J2” value was 0.818.
In the case of COc1cccc(NC(=O)CSc2nnc(-c3ccc(Br)cc3)o2)c1, the “proportion of mobile M. hapla J2” value is reported as 0.966.
With CCCC(=O)Nc1ccccc1-c1nc(-c2cccnc2)no1 the “proportion of mobile M. hapla J2” value was 1.04.
In the case of COc1nc2ccc(C)cc2cc1-c1noc(-c2cccnc2)n1, the “proportion of mobile M. hapla J2” value is reported as 0.972.
For COc1cccc(-c2noc(-c3cc(C)ccc3C)n2)c1, the “proportion of mobile M. hapla J2” value was 0.995.
For COc1ccc(-c2noc(COc3ccc(F)cc3)n2)cc1, the “proportion of mobile M. hapla J2” value was 0.891.
For COC(=O)c1ccc(CSc2nnc(-c3ccc(OC)cc3)o2)cc1, the “proportion of mobile M. hapla J2” value was 1.02.
In the case of COc1cccc(-c2nc(-c3ccccc3)no2)c1, the “proportion of mobile M. hapla J2” value is reported as 1.04.
CCOc1nc(-c2ccc(C)cc2)ccc1-c1noc(-c2cccnc2)n1 was tested, and the “proportion of mobile M. hapla J2” value was 0.842.
For COc1ccc(Cl)cc1-c1nc(-c2ccc3c(c2)OCO3)no1, the “proportion of mobile M. hapla J2” value was 0.957.
For Clc1ccc(OCc2nc(-c3ccccn3)no2)c(Br)c1, the “proportion of mobile M. hapla J2” value was 1.04.
COc1nc(C)ccc1-c1noc(-c2ccc(C(C)(C)C)cc2)n1 was tested, and the “proportion of mobile M. hapla J2” value was 0.926.
CC(Oc1ccc(Br)cc1)c1nc(-c2ccncc2)no1 (stereo not drawn) was tested, and the “proportion of mobile M. hapla J2” value was 0.719.
COc1nc(C)ccc1-c1noc(-c2ccccc2Br)n1 was tested, and the “proportion of mobile M. hapla J2” value was 0.917.
CCNC(=O)c1ccccc1-c1nc(-c2ccc(OC)cc2)no1 was tested, and the “proportion of mobile M. hapla J2” value was 0.785.
With Cc1ccc(-c2noc(COc3ccccc3C)n2)cc1 the “proportion of mobile M. hapla J2” value was 1.01.
With CCC(=O)Nc1ccccc1-c1nc(-c2ccccn2)no1 the “proportion of mobile M. hapla J2” value was 0.865.
For Cc1ccc(OC(C)c2nc(-c3ccc4c(c3)OCO4)no2)cc1C (stereo not drawn), the “proportion of mobile M. hapla J2” value was 0.943.
With Cc1ccccc1OCc1nc(-c2cccc(C(F)(F)F)c2)no1 the “proportion of mobile M. hapla J2” value was 0.946.
For COc1ccccc1NC(=O)c1ccccc1-c1nc(-c2ccc(Cl)cc2)no1, the “proportion of mobile M. hapla J2” value was 0.78.
With C=CCOc1ccc(-c2nc(-c3cccnc3)no2)cc1 the “proportion of mobile M. hapla J2” value was 0.965.
For N#Cc1ccc(OCc2nc(-c3ccc(Br)o3)no2)cc1, the “proportion of mobile M. hapla J2” value was 1.06.
Cc1ccc(-c2noc(-c3cccc(Br)c3)n2)cc1 was tested, and the “proportion of mobile M. hapla J2” value was 1.04.
CCCc1ccc(-c2ccc(-c3nc(-c4ccccn4)no3)cc2)cc1 was tested, and the “proportion of mobile M. hapla J2” value was 0.978.
With Cc1ccc(SC(C)c2nc(-c3ccncc3)no2)cc1 (stereo not drawn) the “proportion of mobile M. hapla J2” value was 0.861.
With COc1ccc(-c2noc(COc3ccc(Br)cc3)n2)cc1 the “proportion of mobile M. hapla J2” value was 1.
COc1ccc(NC(=O)c2ccccc2-c2nc(-c3ccccc3C)no2)cc1 was tested, and the “proportion of mobile M. hapla J2” value was 0.81.
For c1ccc(-c2noc(COc3cccc4ccccc34)n2)nc1, the “proportion of mobile M. hapla J2” value was 0.936.
In the case of COc1ccc(-c2nnc(SCC(=O)Nc3ccccc3C(C)C)o2)cc1, the “proportion of mobile M. hapla J2” value is reported as 0.877.
For Cc1ccc(-c2noc(CSc3nc(C)cc(C)n3)n2)cc1, the “proportion of mobile M. hapla J2” value was 0.974.

Each compound was assayed on Caenorhabditis elegans dauer (daf-2(e1370)) (assay: proportion of mobile C. elegans dauer larvae relative to DMSO control (fraction of DMSO control); higher = more viable, less nematicidal, active = 0.63 or less; extreme values may be limits of the assay). Conditions: 60 µM; 5 days; temperature: 20 °C.
Outline: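 The proportion of mobile worms, relative to DMSO wells, was scored by dissection microscope and averaged over two biological replicates. Worms were C. elegans dauers, about 20 per well in liquid NGM in 96-well plates, generated from synchronized larvae on MYOB plates with E. coli OP50 at 25 °C for 48 h. They were treated with compound pinned to 60 µM final (0.6% v/v DMSO) and kept in sealed plates shaken at 200 rpm for 5 days at 20 °C.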
CC1CCN(C(=O)CSc2nnc(-c3cccc(Cl)c3)o2)CC1 was tested, and the “proportion of mobile C. elegans dauer larvae” value was 1.
For COc1ccc(C(=O)CSc2nnc(-c3cccc4ccccc34)o2)cc1, the “proportion of mobile C. elegans dauer larvae” value was 1.
Cc1ccc(-c2noc(COc3ccc(Br)cc3)n2)cc1 was tested, and the “proportion of mobile C. elegans dauer larvae” value was 1.
With O=C(c1ccccc1-c1nc(-c2ccc(F)cc2)no1)N1CCCC1 the “proportion of mobile C. elegans dauer larvae” value was 1.
In the case of Cc1nc(CSc2nnc(-c3ccc(Cl)cc3)o2)cs1, the “proportion of mobile C. elegans dauer larvae” value is reported as 1.
For CC(C)Oc1ccc(-c2nc(-c3ccccc3)no2)cc1, the “proportion of mobile C. elegans dauer larvae” value was 1.
Cc1ccc(-c2noc(-c3ccccc3OCC(N)=O)n2)cc1 was tested, and the “proportion of mobile C. elegans dauer larvae” value was 1.
With CC(C)(C)c1ccc(OCc2nc(-c3ccncc3)no2)c(Br)c1 the “proportion of mobile C. elegans dauer larvae” value was 1.
In the case of COC(=O)c1ccc(CSc2nnc(-c3cccnc3)o2)cc1, the “proportion of mobile C. elegans dauer larvae” value is reported as 1.
For O=C(CSc1nnc(-c2ccncc2)o1)Nc1cccc(Cl)c1Cl, the “proportion of mobile C. elegans dauer larvae” value was 1.
For COc1cccc(NC(=O)CSc2nnc(-c3ccc(Br)cc3)o2)c1, the “proportion of mobile C. elegans dauer larvae” value was 1.
With CCCC(=O)Nc1ccccc1-c1nc(-c2cccnc2)no1 the “proportion of mobile C. elegans dauer larvae” value was 1.
With COc1nc2ccc(C)cc2cc1-c1noc(-c2cccnc2)n1 the “proportion of mobile C. elegans dauer larvae” value was 1.
In the case of COc1cccc(-c2noc(-c3cc(C)ccc3C)n2)c1, the “proportion of mobile C. elegans dauer larvae” value is reported as 1.
With COc1ccc(-c2noc(COc3ccc(F)cc3)n2)cc1 the “proportion of mobile C. elegans dauer larvae” value was 1.
With COC(=O)c1ccc(CSc2nnc(-c3ccc(OC)cc3)o2)cc1 the “proportion of mobile C. elegans dauer larvae” value was 1.
With COc1cccc(-c2nc(-c3ccccc3)no2)c1 the “proportion of mobile C. elegans dauer larvae” value was 0.861.
With CCOc1nc(-c2ccc(C)cc2)ccc1-c1noc(-c2cccnc2)n1 the “proportion of mobile C. elegans dauer larvae” value was 1.
For COc1ccc(Cl)cc1-c1nc(-c2ccc3c(c2)OCO3)no1, the “proportion of mobile C. elegans dauer larvae” value was 1.
In the case of Clc1ccc(OCc2nc(-c3ccccn3)no2)c(Br)c1, the “proportion of mobile C. elegans dauer larvae” value is reported as 1.
For COc1nc(C)ccc1-c1noc(-c2ccc(C(C)(C)C)cc2)n1, the “proportion of mobile C. elegans dauer larvae” value was 1.
For CC(Oc1ccc(Br)cc1)c1nc(-c2ccncc2)no1 (stereo not drawn), the “proportion of mobile C. elegans dauer larvae” value was 0 (active).
In the case of COc1nc(C)ccc1-c1noc(-c2ccccc2Br)n1, the “proportion of mobile C. elegans dauer larvae” value is reported as 1.
With CCNC(=O)c1ccccc1-c1nc(-c2ccc(OC)cc2)no1 the “proportion of mobile C. elegans dauer larvae” value was 1.
In the case of Cc1ccc(-c2noc(COc3ccccc3C)n2)cc1, the “proportion of mobile C. elegans dauer larvae” value is reported as 1.
CCC(=O)Nc1ccccc1-c1nc(-c2ccccn2)no1 was tested, and the “proportion of mobile C. elegans dauer larvae” value was 1.
In the case of Cc1ccc(OC(C)c2nc(-c3ccc4c(c3)OCO4)no2)cc1C (stereo not drawn), the “proportion of mobile C. elegans dauer larvae” value is reported as 1.
Cc1ccccc1OCc1nc(-c2cccc(C(F)(F)F)c2)no1 was tested, and the “proportion of mobile C. elegans dauer larvae” value was 1.
For COc1ccccc1NC(=O)c1ccccc1-c1nc(-c2ccc(Cl)cc2)no1, the “proportion of mobile C. elegans dauer larvae” value was 1.
For C=CCOc1ccc(-c2nc(-c3cccnc3)no2)cc1, the “proportion of mobile C. elegans dauer larvae” value was 0.5 (active).
In the case of N#Cc1ccc(OCc2nc(-c3ccc(Br)o3)no2)cc1, the “proportion of mobile C. elegans dauer larvae” value is reported as 1.
For Cc1ccc(-c2noc(-c3cccc(Br)c3)n2)cc1, the “proportion of mobile C. elegans dauer larvae” value was 1.
In the case of CCCc1ccc(-c2ccc(-c3nc(-c4ccccn4)no3)cc2)cc1, the “proportion of mobile C. elegans dauer larvae” value is reported as 1.
In the case of Cc1ccc(SC(C)c2nc(-c3ccncc3)no2)cc1 (stereo not drawn), the “proportion of mobile C. elegans dauer larvae” value is reported as 0.8.
COc1ccc(-c2noc(COc3ccc(Br)cc3)n2)cc1 was tested, and the “proportion of mobile C. elegans dauer larvae” value was 1.
COc1ccc(NC(=O)c2ccccc2-c2nc(-c3ccccc3C)no2)cc1 was tested, and the “proportion of mobile C. elegans dauer larvae” value was 1.
c1ccc(-c2noc(COc3cccc4ccccc34)n2)nc1 was tested, and the “proportion of mobile C. elegans dauer larvae” value was 1.
With COc1ccc(-c2nnc(SCC(=O)Nc3ccccc3C(C)C)o2)cc1 the “proportion of mobile C. elegans dauer larvae” value was 1.
In the case of Cc1ccc(-c2noc(CSc3nc(C)cc(C)n3)n2)cc1, the “proportion of mobile C. elegans dauer larvae” value is reported as 1.
